# Shown are actives, neighbours in structure and some others; about 7.2% of the full set was active somewhere.
# FLuc inh = firefly luciferase inhibition. P08659. purified firefly luciferase, luminescence, 8 min. Potency, µM (doses to about 57.1 µM), usual class: inhibitors. 72,000 compounds, 2.2% hits. AID 411; note: nearly all actives have a fitted effect of over 40% in size
#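 Compounds were tested as concentration series (qHTS) against purified P. pyralis luciferase with luciferin and 10 uM ATP in 50 mM imidazole pH 7.2, 50 mM KCl, 7 mM MgCl2, 0.01% Tween 20, 0.05% BSA. Luminescence was read after 8 min at ambient temperature.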
# Tau filament bind = binders of human tau filaments; Potency, µM (top dose mostly 57.1 µM); P10636; recombinant tau filaments, thioflavin S fluorescence, 15 h; filaments grown with octadecylsulfate alongside compound; 71,000 compounds, 2% hits; AID 596;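 note: actives lower thioflavin S fluorescence by blocking filaments or displacing dye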
# Target sequence (P10636 whole entry, looked up): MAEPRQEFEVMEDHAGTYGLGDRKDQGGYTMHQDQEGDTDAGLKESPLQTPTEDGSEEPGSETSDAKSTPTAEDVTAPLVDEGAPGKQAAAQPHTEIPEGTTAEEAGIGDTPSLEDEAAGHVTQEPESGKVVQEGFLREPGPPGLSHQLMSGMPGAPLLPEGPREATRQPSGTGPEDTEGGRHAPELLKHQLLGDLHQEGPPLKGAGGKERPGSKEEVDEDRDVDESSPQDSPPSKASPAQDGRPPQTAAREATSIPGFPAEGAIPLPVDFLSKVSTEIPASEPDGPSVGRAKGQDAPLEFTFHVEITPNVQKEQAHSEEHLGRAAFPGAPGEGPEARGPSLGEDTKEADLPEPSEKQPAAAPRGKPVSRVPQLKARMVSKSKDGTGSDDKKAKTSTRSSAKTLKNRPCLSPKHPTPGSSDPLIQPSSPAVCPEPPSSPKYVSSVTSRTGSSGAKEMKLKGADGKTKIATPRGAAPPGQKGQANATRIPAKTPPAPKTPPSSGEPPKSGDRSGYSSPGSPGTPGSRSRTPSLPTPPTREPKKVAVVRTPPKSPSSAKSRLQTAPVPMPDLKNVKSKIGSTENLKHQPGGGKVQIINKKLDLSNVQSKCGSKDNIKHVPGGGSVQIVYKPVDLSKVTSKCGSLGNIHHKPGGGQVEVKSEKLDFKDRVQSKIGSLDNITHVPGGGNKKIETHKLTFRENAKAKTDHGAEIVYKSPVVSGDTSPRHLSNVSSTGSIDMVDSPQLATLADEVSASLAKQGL
#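 Quantitative HTS: thioflavine S signal from ODS-induced tau filaments, excited at 450 nm, emission 510 nm. Conditions: 1 uM tau, 30 uM ODS, 15 h at 37 C, pH 7.4.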
# TSHR agonist = agonists of human thyroid stimulating hormone receptor; P16473; HEK293-CNG-TSHR cells (CNG channel as cAMP sensor), membrane potential dye, cAMP; Potency, µM (doses to about 57.1 µM), usual class: activators; 73,000 compounds, 0.48% hits; AID 926; active = well fitted activation curve with a large enough effect in the main read-out, with a control signal flat, not every such curve was filed as active; inconclusive = small, poorly fitted or top-dose-only effect, or a change in a side signal; inactive = no such curve, though single readings can be large or run the other way; reference of the percent scale not stated here;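 note: the control signal comes from parental cells without the receptor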
#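 cAMP rise detected as CNG-channel membrane depolarization by fluorescent dye (emission 590 nm), 30 min after compound, following 60 min dye loading containing 100 uM RO 20-1724 at room temperature. Cells: TSHR/CNG HEK 293, with parental CNG HEK 293 as control.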
# HEK293 cAMP ctrl = parental HEK293 cAMP activation (counter-screen). 73,000 compounds, 2.5% hits. Potency, µM (series often up to 57.1 µM), hits mostly activators. parental HEK293 CNG cAMP sensor, membrane potential fluorescence; note: nearly all actives have a fitted effect of over 55% in size
#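 Parental HEK 293 cells stably expressing a modified CNG channel (no TSHR) report cAMP rise as membrane depolarization. Membrane potential dye with 100 uM RO 20-1724 was loaded for 60 min at room temperature, then compound added for 30 min; fluorescence read at 590 nm.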
# Bst PK mod = pyruvate kinase (B. stearothermophilus) modulation | purified pyruvate kinase, luminescence ATP production; ribose 5-phosphate activator present at AC10 | Potency, µM | 51,000 compounds, 1.2% hits | AID 361; in the data active = potency below about 11 µM; inconclusive = mostly about 12 µM to 25 µM;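 the screen sought inhibitors and activators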
# ERK AVP inh = inhibitors of vasopressin-stimulated ERK signaling pathway; 72,000 compounds, 0.99% hits; HEK293-V1b, vasopressin-stimulated pERK AlphaScreen; AID 995; Potency, µM (titrated, usually from 57.5 µM), most hits filed as inhibitors; note: nearly all actives have a fitted effect of over 55% in size
#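 HEK293 cells stably expressing V1b receptor, seeded overnight in 1% FBS, were treated with compounds for 30 min at 37C, then stimulated 5 min with 25 nM vasopressin; phospho-ERK read by AlphaScreen SureFire after lysis.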
# Hits are given with their value; 0 = inactive; ? = inconclusive; - = not tested or not shown; [ ] = another dose, or the depositor's remark. Unless noted, calls come from the whole dose curve; as a rule, active = well fitted curve in the direction sought with a large enough effect; inconclusive = small, poorly fitted or top-dose-only effect, or another doubt; inactive = no such curve, though single readings can be large; an effect the other way counts as inactive or inconclusive.
SMILES,FLuc inh,Tau filament bind,TSHR agonist,HEK293 cAMP ctrl,Bst PK mod,ERK AVP inh
CC1(C)CC(N2CCN(c3ccccc3)CC2)=CC(=[N+]2CCCC2)C1,0,0,?,7.9µM,0,0
CC(C)(C)n1nnnc1C(c1ccccc1F)N(Cc1ccco1)CC1CCCO1 (stereo not given),0,0,?,13µM,0,0
CCc1c(C)nc2cc(-c3cc(OC)cc(OC)c3)nn2c1N1CCCC1,0,0,?,20µM,0,0
Brc1ccc(-c2nnc(-c3ccc4c(c3)OCO4)o2)o1,0,0,-,0,0,0
C[C@@H]1C[C@H](OC(=O)c2ccccc2O)CC(C)(C)C1,0,0,0,0,-,0
COc1ccccc1NC=C1C(=O)OC(C)(C)OC1=O,16µM,0,0,0,-,0
O=c1c(-c2ccccc2)nc2cncnc2n1Cc1ccccc1,0[11.4 µM],20µM,0,0,-,?
CCOC(=O)N1CCC(Nc2c(OCC)c(=O)c2=O)CC1,0,0,0,0,-,0
CCCn1c(C)nc2c(NC(C)CCCN(CC)CC)nc(C)nc21 (stereo not given),-,0,0,0,-,0
Brc1ccc2nc(CSc3ncn[nH]3)cn2c1,25µM,0,0,0,0,0
COc1ccc(OCC(=O)Nc2cccc(-c3nc4ccccc4o3)c2)cc1,0,0[11.4 µM],?,?,-,?
CCc1c(C)nc2cc(-c3ccc(OC)c(OC)c3)nn2c1N1CCCC1,0,0,?,?,0,0
CCCCNc1ncnc2c1cnn2-c1ccccc1,13µM,0,?,?,-,0
Brc1ccc2ncnc(Nc3ccc(N4CCOCC4)cc3)c2c1,0,16µM,0,0,-,?
CCOC(=O)N1CCN(C2OC(=O)c3ccccc32)CC1 (stereo not given),0,-,-,-,0,-
COCCCn1cnc2c(c1=O)c1nc3ccccc3nc1n2-c1ccccc1,0,?,0,0,0,0
COc1ccc(C)cc1NC(=O)CN(Cc1nnc(-c2ccc(Cl)cc2)o1)C1CCCC1,0,0,?,16µM,4.7,0
O=C(c1ccco1)N1CCC2(CCCN(Cc3ccccc3)C2)CC1,0[11.4 µM],0,0,0,-,0
CCCn1c(-c2ccc(F)cc2)nc2c(N3CCN(Cc4nc(OC)cc(OC)n4)CC3)nc(C)nc21,-,0,?,15.8µM,-,0
O=C(c1cnccn1)N1CCC2(CCCN(Cc3ccncc3)C2)CC1,0[11.4 µM],0,0,0,-,0
COc1cccc(Nc2ncc3nc(CCc4ccccc4)c(=O)n(C4CC4)c3n2)c1,0[11.4 µM],0,0,0,-,0
OC/C(Br)=C(\Br)CO,-,0,?,0,-,0
CCN(CC)CCCn1c(-c2ccccc2)nc2c(N(CCOC)CCOC)nc(C)nc21,-,0,?,?,-,0
CC(C)(C)Cc1nc(-c2ccccn2)no1,0,0,0,0,0,0
COc1ccc(C)cc1NC(=O)CSc1nnc(-c2ccc(C)cc2)o1,0,0,?,?,-,0
SMILES,FLuc inh,Tau filament bind,TSHR agonist,HEK293 cAMP ctrl,Bst PK mod,ERK AVP inh
CCCN(Cc1cc2cc(C)ccc2[nH]c1=O)C(=O)c1cccc(OC)c1,0,0,0,0,0,0
CCc1nnc(NC(=O)CCC(=O)N2CCN(Cc3ccc(Cl)cc3)CC2)s1,0,0,0,0,0,?
COc1cccc(C(=O)/C=C/Nc2cc(C)ccc2O)c1,7.9µM,0,0,0,5.6,?
C#CCCCO/N=C1/C[C@@H](O)[C@@H](O)[C@@H]2[C@@H]3C(=O)N([C@@H](C)c4ccccc4)C(=O)[C@H]3CC[C@H]12,0[11.4 µM],-,0[11.4 µM],0[11.4 µM],-,0[11.5 µM]
O=c1oc2ccccc2n1CCn1c2ccccc2c2nc3ccccc3nc21,0,0,?,7.9µM,0,0
COC(=O)/C=c1/sc2nc3ccccc3n2c1=O,0,0,0[11.4 µM],0,-,?
Cn1c(NCc2ccccc2Cl)nc2ccccc21,13µM,0,0,0,-,0
CN1C(=O)CSc2ccc(NC(=O)N3CCC(N4CCCCC4)CC3)cc21,0,0,0,0,0,0
Cc1ccc(OCc2nc(-c3ccccn3)no2)c(Br)c1,5.01µM,0,0,0,-,0
COc1ccccc1C(=O)Nc1ccc2c(c1)OCO2,25µM,0,?,?,-,0
COC(=O)c1ccc(COc2ccc3c(C)c(C)c(=O)oc3c2)o1,0,0[11.4 µM],?,4µM,-,0
COc1ccc2nc(N3CCCCC3)c(C#N)cc2c1,25µM,0,0,0,0,0
CCSc1nnc(-c2cccc(S(=O)(=O)N(C)C)c2)n1-c1cc(OC)ccc1OC,0,0,?,5µM,0,0
CC(C)[C@@H](CC(=O)N[C@@H]1CCNC[C@H]1C(=O)N[C@H](CC(=O)N[C@@H](CCC(=O)O)CC(=O)O)Cc1c[nH]c2ccccc12)NC(=O)C[C@H](Cc1ccccc1)NC(=O)[C@@H]1CCCC[C@H]1N,-,0,0,0,-,-
O=C(CSc1ccc2nnc(-c3ccccc3)n2n1)N1CCN(c2ccccc2)CC1,0,1.6µM,0,0,-,-
CC(C)C[C@@H](CC(=O)N[C@@H](CCCN)CC(=O)N[C@@H]1CCNC[C@H]1C(=O)N[C@H](CC(=O)N[C@@H](CCC(=O)O)CC(=O)O)CC(C)C)NC(=O)[C@@H]1CNCC[C@H]1N,-,0,0,0,-,-
N#Cc1nc(COc2ccc(F)cc2)oc1N1CCC(Cc2ccccc2)CC1,0,0,?,4µM,0,0
c1coc(-c2nnc(-c3ccc4c(c3)OCO4)o2)c1,10µM,0,?,?,-,0
CC(C)c1cc(C(F)(F)F)nc(NNc2nc(C(C)C)cc(C(F)(F)F)n2)n1,0[11.4 µM],0[11.4 µM],?,5µM,-,0[11.5 µM]
CCC(=O)O[C@@]1(C(=O)SCF)[C@@H](C)C[C@H]2[C@@H]3C[C@@H](F)C4=CC(=O)C=C[C@@]4(C)[C@]3(F)[C@@H](O)C[C@]21C,0,0,0,0,-,0
COc1ccccc1N1CCN(c2nc(N)c(C#N)c(CC#N)c2C#N)CC1,0,0,0,0,0,?
CC(=O)OCCN(Cc1ccccc1)Cc1ccc2c(c1)OCO2,0,0,25µM,0,0,0
Nc1c(C(=O)OCC2CCCO2)c2nc3ccccc3nc2n1C1CCCCC1 (stereo not given),0,?,-,0,8.9,0
O=C(c1ccc(F)cc1)N1CCN(c2ncccn2)CC1,0,0,0,0,0,0
CCN(CC)c1ccc(NC(=O)c2ccc(Br)o2)c(C)c1,0,?,0,0,0,25.1µM
SMILES,FLuc inh,Tau filament bind,TSHR agonist,HEK293 cAMP ctrl,Bst PK mod,ERK AVP inh
CCCCN1c2ccccc2N(CCCO)c2cc(C)nnc21,16µM,0,0,0,-,?
CC(C)c1ccc(OCc2nc(-c3ccccn3)no2)c(Br)c1,15.8µM,0,?,?,-,0
COC(=O)[C@@]1(Cc2ccccc2)[C@H]2c3cc(C(=O)N4CCCC4)n(Cc4ccc(S(C)(=O)=O)cc4)c3C[C@H]2CN1C(=O)c1ccccc1,-,0,?,7.94µM,-,0
CCC1Oc2ccc(C)cc2N(CC(=O)N(Cc2ccc3c(c2)OCO3)CC2CCCO2)C1=O (stereo not given),0,0,?,5µM,0,0
Cc1ccc(C[C@H](Cc2nc3ccccc3[nH]2)c2nc3ccccc3[nH]2)cc1,0[11.4 µM],0,0,0,-,-
CCn1c(SCc2ccc(C#N)cc2)nnc1-c1ccc(S(=O)(=O)N2CCCCC2)cc1,0,0,0,0,0,25µM
Cc1ccc2[nH]c3c(c2c1)CCC3=O,0,0,0,0,0,0
CCOC(=O)c1sc(NC(=O)c2ccco2)nc1C,0,0,0,0,-,0
Cc1noc(C)c1CSc1nnc(-c2ccccc2F)n1CCc1ccccc1,0,0,?,10µM,0,0
O=[N+]([O-])c1cccc(C(F)(F)F)c1,-,0,0,0,-,0
